Measured values reported in the supplement of paper PMC4166925.
± gives the standard deviation of the averaged measurements. In all, about 33,000 sequences were measured (“E-score (dimensionless, -0.5 to 0.5)”: median about -0.049, highest 2% from about 0.37 on). The entries come from a sample that favours the highest values as a whole.

system: T1, PmTbr T-box DNA-binding domain (GST fusion); experiment: PBM E-score of 8-mer (E-score (dimensionless, -0.5 to 0.5)); Tbr is Tbrain of the sea star Patiria miniata (Pm) or the sea urchin Strongylocentrotus purpuratus (Sp); higher = stronger binding preference; conditions: the construct has about 5 more residues each side
T1 sequence: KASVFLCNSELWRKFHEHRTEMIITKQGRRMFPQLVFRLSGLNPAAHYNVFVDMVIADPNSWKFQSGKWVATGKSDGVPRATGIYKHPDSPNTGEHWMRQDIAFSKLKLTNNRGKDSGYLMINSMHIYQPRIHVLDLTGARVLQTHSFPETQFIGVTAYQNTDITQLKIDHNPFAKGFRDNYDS
Method: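 Universal protein-binding microarray (Agilent AMADID 016060, 60-bp probes with a 35-bp variable region) incubated with 200 nM GST-fused Patiria miniata Tbr T-box DNA-binding domain (residues 272-466) in PBS pH 7.5. Scored for every ungapped 8-mer (given with its reverse complement) by the Universal PBM Analysis Suite as E-score (modified Wilcoxon-Mann-Whitney enrichment, range -0.5 to 0.5; >0.45 counts as bound) and Z-score of median probe intensity. Two replicate arrays (datasets 1 and 2).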
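Note: 200 nM protein in PBS on universal arrays averaged over duplicate arrays.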

Sequence | PBM E-score of 8-mer
ACACCTTC | 0.479 ± 0.00068
AGCAGCAA | -0.118 ± 0.011
AACACCAT | 0.3887 ± 0.0029
ATCGCGAA | 0.335 ± 0.046
ACGACACG | 0.225 ± 0.062
ATGCGTCA | 0.161 ± 0.013
CTGGGACA | -0.223 ± 0.073
CGGTGGCA | 0.147 ± 0.031
CGGCGTTA | 0.189 ± 0.00085
AGGGATAC | -0.319 ± 0.026
CGCTTGAG | -0.0499 ± 0.011
ATTAGAAC | -0.161 ± 0.0031
CGACCAAC | 0.00547 ± 0.043
CATAACAA | 0.0483 ± 0.038
CTGGTGCC | 0.128 ± 0.018
ACTGAAAC | -0.0158 ± 0.016
CCTAGAGG | -0.0482 ± 0.018
ATGAGGTG | 0.382 ± 0.018
CAGGTGTA | 0.3628 ± 0.0011
AATCACAA | 0.199 ± 0.0027
GATTAGAC | -0.0447 ± 0.044
ACAACACA | 0.347 ± 0.033
GACCCTTA | -0.0822 ± 0.0071
AGGTGCCA | 0.4761 ± 0.0036
GCTAGCAA | 0.144 ± 0.015

Sequence | PBM E-score of 8-mer
CTGCTAAC | 0.318 ± 0.029
AAAGTGTT | 0.429 ± 0.014
ACTGTTAG | 0.217 ± 0.017
CACACACG | 0.181 ± 0.059
CGTACCCC | -0.186 ± 0.063
AGGGCCTC | -0.399 ± 0.0047
AATGTGCG | 0.27 ± 0.012
AAACCTGA | 0.0859 ± 0.12
GGGTGGGA | 0.237 ± 0.011
GAACCTGC | -0.162 ± 0.0065
ATGTGCTC | -0.297 ± 0.012
CGCACATC | 0.298 ± 0.055
TACTTAAA | -0.246 ± 0.057
CACCTTAG | 0.4473 ± 0.0023
CCCACGCC | 0.08239 ± 0.00072
GACTGCGC | -0.107 ± 0.044
CGGTATAC | -0.0592 ± 0.023
AGTGTTGA | 0.395 ± 0.022
CAAAGGTG | 0.436 ± 0.018
AATGTCAA | 0.0345 ± 0.052
ATGTCCGG | -0.174 ± 0.071
GATGACAA | 0.202 ± 0.017
ATTCGCGG | 0.244 ± 0.039
AAAAGCGG | -0.261 ± 0.1
AGAGTGTA | 0.0538 ± 0.058

Sequence | PBM E-score of 8-mer
CGCGCTAG | 0.159 ± 0.019
CACACCAG | 0.399 ± 0.018
ACCACCAC | 0.0224 ± 0.049
AGGGTGAG | 0.137 ± 0.097
GGGGGGCA | -0.327 ± 0.0093
ACTCGAAC | -0.0874 ± 0.031
GAGTGCGA | 0.4088 ± 0.00055
AGGTGACG | 0.4629 ± 0.0014
AGTTGTCG | 0.309 ± 0.0099
AGCGTGAG | 0.24 ± 0.042
ACAGATAC | -0.0952 ± 0.059
GCGCTAAC | 0.4144 ± 0.0034
AGTGAGAC | 0.251 ± 0.023
CACCTAGA | 0.324 ± 0.028
CCTACCAG | 0.00153 ± 0.031
GCCACTAA | 0.153 ± 0.019
CAGTGTTA | 0.322 ± 0.0036
GCTTGTGA | 0.187 ± 0.0082
CTGGCGAC | 0.124 ± 0.059
CGACGCAC | -0.0252 ± 0.048
ACCAACTA | -0.0247 ± 0.12
AACATTTG | 0.0235 ± 0.04
TAAGTCTA | -0.0537 ± 0.026
AGGCGACA | 0.3974 ± 0.0038
TGCGTGAA | 0.3679 ± 0.0033

Sequence | PBM E-score of 8-mer
CGTGTGAA | 0.4524 ± 0.0013
ATGTAGAC | -0.237 ± 0.043
AGTTGACC | -0.231 ± 0.009
GAGAAAAC | 0.0669 ± 0.12
CGTAACAC | 0.365 ± 0.011
CTGCGAGA | 0.212 ± 0.035
TGGCACCA | 0.377 ± 0.0055
AACCTCGA | 0.0311 ± 0.022
GAACCGTC | -0.07 ± 0.048
AACGAGTC | -0.154 ± 0.018
CTTCGCAA | 0.336 ± 0.028
GCCTCACC | 0.0769 ± 0.049
CAGGGATA | -0.326 ± 0.061
CATCAAGA | -0.245 ± 0.022
ATAGTGTC | 0.335 ± 0.011
AGTTCACG | 0.32 ± 0.02
CGTGTTGA | 0.295 ± 0.028
GAAATTAA | -0.113 ± 0.044
ACACTTGA | 0.369 ± 0.029
CGTGAGAA | 0.349 ± 0.039
GGTGTAAA | 0.418 ± 0.0026
ACCCTCAG | 0.0121 ± 0.00031
GATGTGAC | 0.308 ± 0.017
CACCTGGC | 0.427 ± 0.007
AGAAGGTA | -0.2003 ± 0.00059

Sequence | PBM E-score of 8-mer
ATAAGGTC | -0.146 ± 0.021
ACGGTGAT | 0.202 ± 0.0041
ATACCTGC | 0.0129 ± 0.047
CACCTCTA | 0.44129 ± 0.00038
TAGTGTCA | 0.395 ± 0.027
ATCACGCG | 0.334 ± 0.023
AGATTCGG | -0.173 ± 0.036
ACTCTTTC | -0.00346 ± 0.013
ATTGCGAA | 0.27169 ± 0.00012
AGGGTGTA | 0.317 ± 0.0034
TATTGGGA | -0.222 ± 0.0037
ACCTGCGT | 0.112 ± 0.063
CGCACAAA | 0.00904 ± 0.0019
AGTCAATG | -0.195 ± 0.041
ATGTGCTG | 0.1768 ± 0.001
AGCTATCC | -0.334 ± 0.059
ACACGTGC | 0.387 ± 0.023
ATGTGACA | 0.4393 ± 0.0026
GCAATTCA | 0.0777 ± 0.042
ACCGGTCC | -0.276 ± 0.048
CCACCCGC | 0.0903 ± 0.013
AAGAGGTC | -0.101 ± 0.02
AAAAGCTT | -0.0359 ± 0.065
GCAGGTCA | 0.103 ± 0.027
AGATGTCC | -0.322 ± 0.016

Sequence | PBM E-score of 8-mer
GCCATGTA | -0.101 ± 0.045
AGGTCACA | 0.27 ± 0.017
ATTTCGCA | 0.378 ± 0.0045
CCACGTTA | 0.131 ± 0.0074
CTTCGCAC | 0.454 ± 0.019
AGTGTGTC | 0.248 ± 0.0093
ACACATTC | 0.387 ± 0.016
CACAACAG | 0.161 ± 0.033
AAGGAGGC | -0.181 ± 0.009
CGGTGGGC | -0.131 ± 0.04
GCTAACAC | 0.43 ± 0.0048
CGACACGA | 0.183 ± 0.071
GTGCTAAC | 0.453 ± 0.0072
AGTGTTAG | 0.407 ± 0.014
AAGTGTGC | 0.368 ± 0.0052
CTCAAGAA | -0.0351 ± 0.062
CTGTTGAA | -0.0551 ± 0.1
CGATTCAC | 0.143 ± 0.0046
ACTAAACT | -0.221 ± 0.1
CCAGGTAC | -0.105 ± 0.1
GAGGTGAA | 0.294 ± 0.0035
TAGGGTCA | -0.0997 ± 0.066
CAGACCCA | -0.0557 ± 0.00088
CGTGTCAC | 0.3865 ± 0.0037
CGCACGTC | 0.354 ± 0.02

Sequence | PBM E-score of 8-mer
CTCTTTTA | 0.105 ± 0.092
CGATAAGC | 0.124 ± 0.049
TCTTCACA | 0.377 ± 0.015
AAGTGACT | 0.092 ± 0.006
CGTTGGTA | -0.0221 ± 0.009
CCAGTGTC | 0.0539 ± 0.05
CCTAAGAC | -0.178 ± 0.094
CTAGGTCC | -0.13 ± 0.071
CCACCTAC | 0.273 ± 0.049
CTCACCAA | 0.211 ± 0.042
CACCTCTG | 0.4165 ± 0.00058
CACCTCCG | 0.447 ± 0.0095
TCGGACAA | -0.0104 ± 0.018
GGCTCACA | 0.0846 ± 0.0034
AGTGTGCC | 0.125 ± 0.0018
CGAACAGC | 0.0465 ± 0.011
TACACCCA | 0.129 ± 0.046
CGTGTAGA | 0.0938 ± 0.0091
CGATGTTA | -0.192 ± 0.016
GGTGCAAC | 0.299 ± 0.033
GACACACC | 0.287 ± 0.073
CAACGCTC | -0.0448 ± 0.0033
GATTGTCA | 0.298 ± 0.0064
AAAGTGGC | 0.234 ± 0.005
AGTTCTTC | -0.293 ± 0.02

Sequence | PBM E-score of 8-mer
TCACTTCA | 0.186 ± 0.021
CTCGCTAC | 0.0679 ± 0.05
CGTTCACC | -0.0379 ± 0.073
CCTGACAC | 0.435 ± 0.0077
GTCTTCAA | -0.0747 ± 0.03
AACACACT | 0.229 ± 0.021
CGACCTGC | 0.196 ± 0.043
ATGTGCGC | 0.138 ± 0.0009
CGGCGTCA | 0.219 ± 0.03
AGAGTGAT | 0.239 ± 0.0043
AAACCATC | -0.0959 ± 0.018
CATGACAC | 0.389 ± 0.0048
CCCGACCA | -0.0729 ± 0.075
ATCGACAG | 0.236 ± 0.032
GTTTTTAA | -0.131 ± 0.14
CGCGAACC | 0.328 ± 0.0044
CGCTCGGC | -0.148 ± 0.02
AGTGTGAG | 0.4585 ± 0.0031
GTGTTGGA | 0.382 ± 0.0051
CTAGATTC | 0.139 ± 0.039
AACCTGCC | -0.0169 ± 0.035
AAAACATT | -0.0945 ± 0.013
AAAATTCT | -0.1 ± 0.051
AGCACCTC | 0.4279 ± 0.0012
AGCTGTGC | 0.182 ± 0.0098

Sequence | PBM E-score of 8-mer
CAAGGTGG | 0.323 ± 0.03
CGCGTCAA | 0.308 ± 0.0074
GCCGACAC | 0.382 ± 0.03
ACACATCA | 0.299 ± 0.017
GATTCACA | 0.38 ± 0.041
AGTCACAC | 0.462 ± 0.0029
ACTAGGTG | 0.425 ± 0.012
AGCGTTCG | 0.214 ± 0.068
CATGCAGC | -0.0211 ± 0.03
AAATGTGC | 0.206 ± 0.049
AAACTATC | -0.215 ± 0.063
GGGTGTTA | 0.4737 ± 0.00077
TATGAGAA | -0.274 ± 0.048
AAGTTAGC | 0.192 ± 0.011
CCGTCACC | 0.356 ± 0.03
TTGCGAAA | 0.349 ± 0.034
TACTTGAA | -0.262 ± 0.037
AAGGTGAT | 0.424 ± 0.021
AGCTGTTG | 0.2441 ± 0.0021
